# Measurements as given in PubChem BioAssay.
# Where “and” joins values, the source holds several entries; their conditions need not be identical. Identical values can stand only once. Calls of active or inactive are those of the source.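 Rule for the calls, unless noted: active = mean z-score across replicates of 1.96 or higher in either the MELAS or the Rieske mutant cell line; inactive = the rest.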
# Key:
# [1] = suppressors of polyQ aggregation in yeast, 75Q-TubU reporter (AID 1593); conditions: Yeast 75Q polyglutamine aggregation reporter
# [2] = inhibitors of mitochondrial cytochrome c release, biochemical, purified mitochondria (AID 1603); conditions: stronger effect = lower value;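 note: mouse liver mitochondria challenged with calcium chloride; signal normalized to the plate average as 100%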
# [3] = inhibitors of polyQ protein aggregation (AID 1604); conditions: polyglutamine-induced protein aggregation inhibition assay; stronger effect = higher value; tested at 2.5 µM
# [4] = stimulators of nuclear beta-catenin in C2C12, primary screen, imaging, WNT3A-conditioned medium, mouse C2C12, NPC library (AID 1117326; in the data active = nuclear beta-catenin stimulation mostly above about 4.2%, no sharp cut-off; inactive = mostly below about 10%); conditions: stronger effect = higher value
# [5] = stimulators of insulin release from INS-1E, primary screen, cell-based, 5 mM glucose, NPC library (AID 1117329;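 active = compound raises insulin release from rat beta cells at 5 mM glucose, no numeric limit stated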); conditions: rat INS-1E insulin secretion, at 10 µM, stronger effect = higher value
# [6] = growth inhibition of GSK3B-pretreated HCT116 cells – cell-based, CellTiter-Glo, 0.2 to 20 µM (AID 1117336;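 active = compounds lowering colon cancer cell viability after pretreatment blocking the GSK3B kinase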); conditions: HCT116 viability after GSK3B inhibitor, at 20 µM, stronger effect = higher value
# [7] = inhibition of endothelial tube formation, primary screen, imaging, VEGF stimulated, CD31 staining, tube area, NPC library (AID 1117340;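 active = compound that reduces growth-factor-driven endothelial tube area in a mixed cell culture, no cutoff stated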); conditions: VEGF-stimulated ADSC/ECFC co-culture, at 10 µM, stronger effect = higher value
# [8] = glucagon-like peptide 1 release enhancers, primary assay, NCI-H716 cell line, NPC library (AID 1117341;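 active = compound raises GLP1 secretion from the human gut endocrine cells, with no numeric limit stated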); conditions: NCI-H716 cells, at 10 µM, stronger effect = higher value
# [9] = HCT116 colon cancer cell growth inhibition, primary screen, CellTiter-Glo luminescence, NPC library (AID 1117342;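 active = compounds that lower survival of HCT116 colon cancer cells in the luminescence readout, no numeric limit stated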); conditions: at 20 µM (top of the series)
# [10] = CellTiter-Glo luminescent readout of SW480 viability loss, NPC library primary (AID 1117343;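 active = compounds that lower viability of the colon cancer cells in the luminescence readout, with no numeric limit stated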); conditions: CellTiter-Glo luminescence; at 20 µM (top of the series)
# [11] = decreased DLD-1 cellular survival, CellTiter-Glo luminescent readout, NPC compound collection, primary HTS (AID 1117346;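 active = compounds that lower survival of DLD-1 colon cancer cells in the luminescence readout, no cutoff given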); conditions: DLD-1 viability, CellTiter-Glo luminescence; at 20 µM (top of the series)
# [12] = molecular target: 6-phosphogluconate dehydrogenase, decarboxylating (Homo sapiens) (UniProt P52209); experiment: 6PGD enzyme inhibitors, primary screen, biochemical, human, recombinant enzyme, NADPH absorbance (AID 1159550;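 active = at least 20% inhibition of 6-phosphogluconate dehydrogenase activity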); conditions: recombinant 6PGD, NADPH absorbance 341 nm; at 10 µM; stronger effect = higher value
# Chain of 6-phosphogluconate dehydrogenase, decarboxylating (Homo sapiens) (P52209 whole entry, looked up): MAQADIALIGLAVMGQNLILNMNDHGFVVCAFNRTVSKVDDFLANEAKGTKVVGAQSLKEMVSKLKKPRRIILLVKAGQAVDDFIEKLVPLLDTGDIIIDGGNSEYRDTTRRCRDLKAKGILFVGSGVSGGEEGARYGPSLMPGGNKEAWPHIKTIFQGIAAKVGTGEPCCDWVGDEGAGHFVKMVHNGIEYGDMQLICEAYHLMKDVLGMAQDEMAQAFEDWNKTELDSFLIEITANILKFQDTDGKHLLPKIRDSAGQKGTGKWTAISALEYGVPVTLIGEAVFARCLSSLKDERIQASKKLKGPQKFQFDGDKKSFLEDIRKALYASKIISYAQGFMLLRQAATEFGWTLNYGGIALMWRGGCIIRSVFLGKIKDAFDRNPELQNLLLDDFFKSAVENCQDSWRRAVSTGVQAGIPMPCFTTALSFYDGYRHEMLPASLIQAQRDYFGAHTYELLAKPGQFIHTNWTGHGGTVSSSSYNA
# [13] = differential killing of epithelial or mesenchymal cells, primary screen, imaging, PC-3E GFP, TEM4-18 mCherry, co-culture (AID 1345086;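 active = compounds killing one labelled cell type while sparing the other, by normalised counts and ratio limits, not self-fluorescent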;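 for all read-outs here: cells exposed to compound for 72 h before imaging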;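 for red/green cell ratio (normalised): normalised mesenchymal count divided by normalised epithelial count so high means epithelial killing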); conditions: imaging cell counts, at 1 µM; for red/green cell ratio (normalised): actives lie on both sides
# [14] = test system: Aerobactin synthetase IucA (Klebsiella pneumoniae hvKP1); experiment: Biochemical IucA enzyme inhibition primary screen of the Spectrum library (AID 1346200; call rule not given here;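 note: 100% = wells without compound and 0% = wells lacking enzyme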); conditions: malachite green pyrophosphate, A620, at 8 µM, stronger effect = lower value
# [15] = survival rescue of mitochondrial mutant cells in low glucose, primary screen, MELAS cybrids, Rieske KO mouse fibroblasts, CellTiter-Glo (AID 1508586);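 note: z relative to plate mean and SD of compound and empty wells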
# [16] = molecular target: NAD(+) hydrolase SARM1 (Homo sapiens) (UniProt Q6SZW1); experiment: SARM1 TIR NADase inhibitors, cell lysate, NAD-Glo luminescence (AID 1508614;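 active = compound whose remaining NAD level is above about 45 nM, limit read from the data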;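 note: higher remaining NAD means stronger inhibition of SARM1 NADase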); conditions: SAM-TIR HEK293T lysate NADase, at 1 µM, stronger effect = higher value
# Chain of NAD(+) hydrolase SARM1 (Homo sapiens) (Q6SZW1 whole entry, looked up, the tested form may be a part): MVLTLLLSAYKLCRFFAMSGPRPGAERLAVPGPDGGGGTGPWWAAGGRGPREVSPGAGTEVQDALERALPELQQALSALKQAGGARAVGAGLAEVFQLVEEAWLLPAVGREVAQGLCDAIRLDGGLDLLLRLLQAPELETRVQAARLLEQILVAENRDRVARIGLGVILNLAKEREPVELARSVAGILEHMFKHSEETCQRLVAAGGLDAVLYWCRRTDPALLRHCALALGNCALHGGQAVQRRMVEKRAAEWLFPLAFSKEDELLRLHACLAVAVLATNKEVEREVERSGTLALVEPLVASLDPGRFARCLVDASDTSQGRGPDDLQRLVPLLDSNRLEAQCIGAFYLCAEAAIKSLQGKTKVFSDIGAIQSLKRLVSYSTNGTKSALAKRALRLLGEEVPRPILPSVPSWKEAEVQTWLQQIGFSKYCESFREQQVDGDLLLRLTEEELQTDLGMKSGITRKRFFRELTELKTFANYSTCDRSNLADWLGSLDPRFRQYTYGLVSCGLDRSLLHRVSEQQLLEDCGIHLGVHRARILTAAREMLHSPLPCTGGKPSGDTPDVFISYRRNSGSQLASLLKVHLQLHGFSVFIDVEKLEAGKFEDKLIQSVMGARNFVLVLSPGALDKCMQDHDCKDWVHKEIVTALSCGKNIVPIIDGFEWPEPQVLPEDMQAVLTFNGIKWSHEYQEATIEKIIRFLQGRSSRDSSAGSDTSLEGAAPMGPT
# [17] = molecular target: Mitogen-activated protein kinase 7 (Homo sapiens) (UniProt Q13164); experiment: ERK5 transactivation activators in reporter cells, primary screen, cell-based, HTS (AID 1508626;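 active = luciferase signal above three times the same-plate solvent-only control wells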;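 note: luciferase driven by Gal4-ERK5 fusion binding five Gal4 sites before minimal TATA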); conditions: HeLa Gal4-ERK5 transactivation, 18 h, at 5 µM, stronger effect = higher value
# Chain of Mitogen-activated protein kinase 7 (Homo sapiens) (Q13164 whole entry, looked up, the tested form may be a part): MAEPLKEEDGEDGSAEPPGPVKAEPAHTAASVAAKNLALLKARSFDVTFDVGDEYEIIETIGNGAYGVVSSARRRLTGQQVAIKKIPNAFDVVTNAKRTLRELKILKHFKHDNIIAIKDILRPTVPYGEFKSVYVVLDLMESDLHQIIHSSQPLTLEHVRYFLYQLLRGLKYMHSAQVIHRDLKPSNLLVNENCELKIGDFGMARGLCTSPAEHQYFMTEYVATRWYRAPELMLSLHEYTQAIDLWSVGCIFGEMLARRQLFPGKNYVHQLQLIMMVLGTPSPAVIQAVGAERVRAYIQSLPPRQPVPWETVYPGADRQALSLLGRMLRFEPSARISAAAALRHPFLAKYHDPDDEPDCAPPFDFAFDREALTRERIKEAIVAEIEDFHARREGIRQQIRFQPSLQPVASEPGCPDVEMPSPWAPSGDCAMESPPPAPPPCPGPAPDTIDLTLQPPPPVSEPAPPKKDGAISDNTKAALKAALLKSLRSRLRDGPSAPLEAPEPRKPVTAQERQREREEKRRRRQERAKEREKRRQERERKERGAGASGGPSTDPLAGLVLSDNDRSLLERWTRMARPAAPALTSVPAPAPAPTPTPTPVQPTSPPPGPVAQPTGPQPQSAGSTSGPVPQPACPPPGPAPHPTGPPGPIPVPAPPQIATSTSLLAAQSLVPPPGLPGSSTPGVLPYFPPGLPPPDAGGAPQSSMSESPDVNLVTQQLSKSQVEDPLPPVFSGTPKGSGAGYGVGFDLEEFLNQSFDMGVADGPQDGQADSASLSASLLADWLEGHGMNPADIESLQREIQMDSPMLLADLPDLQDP
# [18] = viability rescue of complex I mutant cybrids, primary screen, cell-based, galactose medium, ATP luminescence (AID 1645843;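 active = z-score of at least 1.8 in each of two replicates, scored against plate mean and spread of sample wells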;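 note: positive z means more ATP and so rescue of galactose-driven cybrid death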); conditions: complex I mutant cybrid cells, 72 h, stronger effect = higher value
# [19] = sensitizers of A549 cells to miR-34 induction, primary screen, imaging, A549 dox-inducible miR-34, nuclei and caspase counts (AID 1347080;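 active = compounds whose cell count with miR-34 switched on is under 0.7 times the count with it off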); conditions: A549 miR-34 inducible, Hoechst nuclei count, 48 h
# [20] = measured here: epithelial PC-3E GFP cell survival
# [21] = measured here: mesenchymal TEM4-18 mCherry cell survival
# [22] = MELAS cybrid survival, CellTiter-Glo 48 h, stronger effect = higher value
# [23] = Rieske KO mouse fibroblast survival, CellTiter-Glo 72 h
smiles,measurement,setting,value
Cc1cccc(C)c1NC1=NCCCS1,score,[1],1.34
same,cytochrome c release ratio,[2],0.7
same,inhibition of aggregation,[3],87.3%
same,nuclear beta-catenin stimulation,[4]; at 10 µM,0.7% (inactive)
same,nuclear beta-catenin stimulation,"[4]; stimulation, at 2 µM",1.8%
same,insulin secretion stimulation,[5],3.2% (inactive)
same,viability decrease,[6],-8.6% (inactive)
same,tube area decrease,[7],-3.5% (inactive)
same,GLP1 secretion stimulation,[8],1.7% (inactive)
same,inhibition of viability,[9],10.6% (inactive)
same,viability decrease (inhibition),[10],-13.1% (inactive)
same,viability decrease (inhibition),[11],2.9% (inactive)
same,inhibition,[12],-17.7% (inactive)
same,red/green cell ratio (normalised),[13],1.15 (inactive)
same,normalised cell number,[13]; [20],1.1
same,normalised cell number,[13]; [21],1.27
same,activity remaining,[14],116% (inactive)
same,z-score,[15]; [22],-0.333 (inactive) and 0.534 (inactive) and -0.793 (inactive)
same,z-score,[15]; [23],-0.0574 and -0.344 and 0.356
same,remaining NAD,[16],10 nM (inactive)
same,luciferase signal,[17],36 AU (inactive)
same,z-score,[18],0.22 (inactive) and 0.48 (inactive)
COc1ccc(Cc2nccc3cc(OC)c(OC)cc23)cc1OC,score,[1],1.48
same,cytochrome c release ratio,[2],1.07
same,inhibition of aggregation,[3],46.4%
same,nuclear beta-catenin stimulation,[4]; at 10 µM,1.4% (inactive)
same,nuclear beta-catenin stimulation,"[4]; stimulation, at 2 µM",-0.3%
same,insulin secretion stimulation,[5],-2.5% (inactive)
same,viability decrease,[6],54.7% (active)
same,tube area decrease,[7],59.3% (active)
same,GLP1 secretion stimulation,[8],2.3% (inactive)
same,inhibition of viability,[9],39.8% (inactive)
same,viability decrease (inhibition),[10],112% (active)
same,viability decrease (inhibition),[11],14.5% (inactive)
same,inhibition,[12],-8.16% (inactive)
same,red/green cell ratio (normalised),[13],0.84 (inactive)
same,normalised cell number,[13]; [20],1
same,normalised cell number,[13]; [21],0.83
same,activity remaining,[14],114% (inactive)
same,fold change,[19]; stronger effect = lower value,1.24 (inactive) and 0.81 (inactive) and 0.838 (inactive)
same,fold change,[19]; measured here: relative caspase fold change +Dox/-Dox,0.505 and 1.57 and 3.09
same,cell count,"[19]; measured here: total cells with miR-34 induction, stronger effect = lower value",7270 and 6810 and 7780
same,cell count,[19]; measured here: total cells without miR-34 induction,5860 and 8410 and 9280
same,z-score,[15]; [22],0.889 (inactive)
same,z-score,[15]; [23],0.124
same,remaining NAD,[16],10 nM (inactive)
same,luciferase signal,[17],24 AU (inactive)
same,z-score,[18],-1.28 (inactive)
CCCCCCCCC(=O)NCc1ccc(O)c(OC)c1,nuclear beta-catenin stimulation,[4]; at 10 µM,2.1% (inactive)
same,nuclear beta-catenin stimulation,"[4]; stimulation, at 2 µM",1.1%
same,insulin secretion stimulation,[5],-0.6% (inactive)
same,viability decrease,[6],4.5% (inactive)
same,tube area decrease,[7],21.4% (inactive)
same,GLP1 secretion stimulation,[8],4% (inactive)
same,inhibition of viability,[9],1.8% (inactive)
same,viability decrease (inhibition),[10],49.7% (inactive)
same,viability decrease (inhibition),[11],11.7% (inactive)
same,inhibition,[12],-12.3% (inactive)
same,activity remaining,[14],92.7% (inactive)
same,remaining NAD,[16],10 nM (inactive)
same,luciferase signal,[17],52 AU (inactive)
NC(=O)CN1CCCC1=O,score,[1],1.12
same,cytochrome c release ratio,[2],0.79
same,inhibition of aggregation,[3],1.59%
same,nuclear beta-catenin stimulation,[4]; at 10 µM,-0.1% (inactive)
same,nuclear beta-catenin stimulation,"[4]; stimulation, at 2 µM",1.2%
same,insulin secretion stimulation,[5],0.2% (inactive)
same,viability decrease,[6],-6.65% (inactive)
same,tube area decrease,[7],-16.1% (inactive)
same,GLP1 secretion stimulation,[8],1.9% (inactive)
same,inhibition of viability,[9],-10.5% (inactive)
same,viability decrease (inhibition),[10],10% (inactive)
same,viability decrease (inhibition),[11],0.05% (inactive)
same,inhibition,[12],-18.4% (inactive)
same,red/green cell ratio (normalised),[13],1.04 (inactive)
same,normalised cell number,[13]; [20],0.91
same,normalised cell number,[13]; [21],0.95
same,activity remaining,[14],112% (inactive)
same,z-score,[15]; [22],0.856 (inactive) and 0.336 (inactive)
same,z-score,[15]; [23],-2.44 and 0.0138
same,remaining NAD,[16],10 nM (inactive)
same,luciferase signal,[17],44 AU (inactive)
same,z-score,[18],0.785 (inactive)
